Among all 330,000 compounds or so, about 1,700 (0.52%) were called active.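 The calls were made as follows: active = GFP response versus DMSO above a set limit, roughly screen mean plus 3 SD (cut at about 180% in these data); inconclusive = fewer than 70 cells counted for a yeast strain; inactive = the rest.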 Many of the other results were omitted from the sample, so actives are more common in it than they were.
Test: TOR pathway GLN3 branch reporter MEP2-GFP changes – S. cerevisiae, multiplex flow cytometry, MLPCN library, primary screen (AID 2016);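 also: median GFP fluorescence of the barcode-gated MEP2-GFP cells per well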
Conditions: S. cerevisiae MEP2-GFP strain, 3 h, at 10 µM, stronger effect = higher value, 100% = DMSO control level

**Q.** With `COc1ccc(CCNC(=O)c2ccccc2-c2ccccc2C(=O)O)cc1OC` as the compound, how does the GFP response vs DMSO read?
**A.** 93% (inactive)

**Q.** Which GFP response vs DMSO does the source give for `CC(NC(=O)c1cccc2ccccc12)c1ccc2c(c1)CCCC2` (stereo not drawn) here?
**A.** 148% (inactive)

**Q.** Which GFP response vs DMSO does the source give for `COc1ccc(CNC(=O)COC(=O)C(CCSC)N2C(=O)c3ccccc3C2=O)cc1` (stereo not drawn) here?
**A.** 106% (inactive)

**Q.** With `CCCN(CCC)CC(O)COc1ccccc1C(=O)Nc1ccccc1` (stereo not drawn) as the compound, how does the GFP response vs DMSO read?
**A.** 107% (inactive)

**Q.** Which GFP response vs DMSO does the source give for `O=C(NCC(=O)N1CCN(c2ccccc2F)CC1)c1cccs1` here?
**A.** 111% (inactive)

**Q.** Which GFP response vs DMSO does the source give for `O=C(CSc1ncnc2sccc12)N1CCN(C(=O)c2cccs2)CC1` here?
**A.** 105% (inactive)

**Q.** With `COc1ccc(CCNc2cc(N3CCN(C(=O)c4ccccc4OC)CC3)ccc2[N+](=O)[O-])cc1OC` as the compound, how does the GFP response vs DMSO read?
**A.** 180% [may fluoresce violet] (active)

**Q.** With `NC(=O)C1CCN(C(=O)/C(=C/c2ccco2)NC(=O)c2ccccc2)CC1` as the compound, how does the GFP response vs DMSO read?
**A.** 215% [may fluoresce violet] (active)

**Q.** With `CC(C)(C)NC(=O)C(c1ccncc1)N(C(=O)CNC(=O)c1ccco1)c1ccc2c(c1)OCO2` (stereo not drawn) as the compound, how does the GFP response vs DMSO read?
**A.** 111% (inactive)

**Q.** Which GFP response vs DMSO does the source give for `C[N+](C)(C)CCNC(=O)c1cc[n+](Cc2ccccc2)c(/C=N/O)c1` here?
**A.** 104% (inactive)

**Q.** For `CC(C)(C)c1ccc(C(CC(=O)O)NS(=O)(=O)Cc2ccccc2)cc1` (stereo not drawn), which GFP response vs DMSO is on record?
**A.** 98.8% (inactive)

**Q.** For `Cc1noc(C)c1-c1nc(CSc2ccc(Cl)cc2)no1`, which GFP response vs DMSO is on record?
**A.** 105% (inactive)

**Q.** For `Cc1ccc(-c2csc(NC(=O)Cn3[nH]c(=O)c4ccccc4c3=O)n2)cc1`, which GFP response vs DMSO is on record?
**A.** 102% (inactive)

**Q.** With `Nc1c(C(=O)c2cccs2)sc2nsc(SCCN3CCCCC3)c12` as the compound, how does the GFP response vs DMSO read?
**A.** 221% (active)

**Q.** With `O=C(N/N=C/c1cccc([N+](=O)[O-])c1)C1CC(=O)N(c2ccc(Br)cc2)C1` (stereo not drawn) as the compound, how does the GFP response vs DMSO read?
**A.** 100% (inactive)

**Q.** Which GFP response vs DMSO does the source give for `CCOCc1nnc(NC(=O)CCC2CCCCC2)s1` here?
**A.** 110% (inactive)

**Q.** With `COc1c(O)ccc2c1CN1CCc3cc4c(cc3C1C2)OCO4` (stereo not drawn) as the compound, how does the GFP response vs DMSO read?
**A.** 205% (active)

**Q.** For `CCOC(=O)c1cnc(SCC(=O)Nc2cccc(OC)c2)nc1N`, which GFP response vs DMSO is on record?
**A.** 90.7% (inactive)

**Q.** Which GFP response vs DMSO does the source give for `CCOc1ccc2nc(N(CCN(C)C)C(=O)c3ccc4ccccc4c3)sc2c1` here?
**A.** 233% [may fluoresce violet] (active)

**Q.** Which GFP response vs DMSO does the source give for `Nc1nc(SCC(=O)Nc2ccc(Cl)c([N+](=O)[O-])c2)n[nH]1` here?
**A.** 106% (inactive)

**Q.** For `CCn1c(=O)c([N+](=O)[O-])c(NCc2ccc3c(c2)OCO3)c2ccccc21`, which GFP response vs DMSO is on record?
**A.** 94.2% (inactive)

**Q.** Which GFP response vs DMSO does the source give for `CC(=O)c1cccc(OCc2cc(C(=O)NC(C)Cc3cccnc3)no2)c1` (stereo not drawn) here?
**A.** 92.2% (inactive)

**Q.** Which GFP response vs DMSO does the source give for `CN1CCN(C(=O)Cn2c(C(F)(F)F)nc3ccccc32)CC1` here?
**A.** 103% (inactive)

**Q.** Which GFP response vs DMSO does the source give for `CCC(=C/c1sc2ccc3ccccc3c2[n+]1C)/C=C1\Sc2ccc3ccccc3c2N1C` here?
**A.** 285% (active)

**Q.** For `Brc1ccc2c(c1)[C@H]1OCC[C@H]1[C@@H](c1cccs1)N2`, which GFP response vs DMSO is on record?
**A.** 102% (inactive)

**Q.** Which GFP response vs DMSO does the source give for `O=C(CNC(=O)c1ccccc1)Oc1ccc([N+](=O)[O-])cc1` here?
**A.** 109% (inactive)

**Q.** Which GFP response vs DMSO does the source give for `COc1ccc(S(=O)(=O)N(C)CC(=O)NCCCN2CCOCC2)cc1Cl` here?
**A.** 95.1% (inactive)

**Q.** With `COc1ccc(/C=C(\C#N)c2c[nH]c3ccccc23)cc1` as the compound, how does the GFP response vs DMSO read?
**A.** 98.7% (inactive)

— PubChem BioAssay AID2016 (NMMLSC, 2009)
